From PubChem
Rows were chosen to be rich in hits. Some 2.6% of all compounds tested hit in one or more screens of this group.
Cruzain inh Det – inhibitors of Trypanosoma cruzi cruzain with detergent; Potency, µM, for inactives: max response, negative = inhibition, usual class: inhibitors; P25779; purified cruzain, Z-FR-AMC fluorescence, 0.01% Triton; 200,000 compounds, 0.43% hits;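 note: plate controls were neutral wells for no effect and buffer without enzyme for full effect; nearly all actives have a fitted effect of over 40% in size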
Target sequence (P25779 123-467 limits assumed): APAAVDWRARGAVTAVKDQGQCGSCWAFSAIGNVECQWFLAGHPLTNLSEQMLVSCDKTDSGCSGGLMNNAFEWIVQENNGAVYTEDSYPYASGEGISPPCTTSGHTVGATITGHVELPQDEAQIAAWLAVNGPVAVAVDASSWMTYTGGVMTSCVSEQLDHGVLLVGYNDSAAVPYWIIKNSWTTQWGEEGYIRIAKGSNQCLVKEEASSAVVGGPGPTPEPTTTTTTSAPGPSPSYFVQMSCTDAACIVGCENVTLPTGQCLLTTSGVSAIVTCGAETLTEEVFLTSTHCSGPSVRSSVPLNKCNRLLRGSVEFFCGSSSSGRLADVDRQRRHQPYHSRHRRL
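Cruzain (1.5 nM) preincubated 15 min at RT with compound in 100 mM sodium acetate pH 5.5, 5 mM DTT, 0.01% Triton X-100. Reaction started with 2 uM Z-FR-AMC; AMC fluorescence (ex 360/em 450 nm) change over 60 s gave rate.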
Cruzain noTriton – blocks cruzain activity in detergent-free assay; P25779; purified cruzain, Z-FR-AMC fluorescence, no detergent; Potency, µM, for inactives: max response, negative = inhibition, hits mostly inhibitors; 200,000 compounds, 2.3% hits;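 note: plate controls were enzyme without inhibitor for no effect and buffer without enzyme for full effect; nearly all actives have a fitted effect of over 40% in size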
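Purified cruzain at 1.5 nM, pre-incubated 15 min with compound at room temperature in 100 mM sodium acetate pH 5.5, 5 mM DTT, 0.00005% Triton X-100. Reaction started with 2 uM Z-FR-AMC; AMC fluorescence increase over 60 s gives rate.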
Papain inh – blocks papain protease activity, flagging nonselective cruzain hits. shares compounds with Cruzain inh Det. purified papain, Z-FR-AMC fluorescence cleavage. Potency, µM, without a hit: max response, negative = inhibition, actives largely listed as inhibitors. 410 compounds, 41% hits;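 note: 0% = no-compound wells and -100% = no-enzyme wells; nearly all actives have a fitted effect of over 35% in size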
Target sequence (P00784 whole entry, looked up): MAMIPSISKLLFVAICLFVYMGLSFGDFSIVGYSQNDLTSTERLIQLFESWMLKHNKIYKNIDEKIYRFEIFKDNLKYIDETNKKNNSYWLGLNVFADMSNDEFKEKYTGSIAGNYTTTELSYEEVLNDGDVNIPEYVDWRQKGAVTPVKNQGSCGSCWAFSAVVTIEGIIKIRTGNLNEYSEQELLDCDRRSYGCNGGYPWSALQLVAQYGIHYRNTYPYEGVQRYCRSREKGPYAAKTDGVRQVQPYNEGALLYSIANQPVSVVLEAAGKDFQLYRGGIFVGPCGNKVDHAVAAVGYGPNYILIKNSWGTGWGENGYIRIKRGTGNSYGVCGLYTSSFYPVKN
The depositor's hits bear a star; u = inconclusive; x = not tested or not shown. Calls come from the whole dose curve; as a rule, active = well fitted curve in the direction sought with a large enough effect; inconclusive = small, poorly fitted or top-dose-only effect, or another doubt; inactive = no such curve, though single readings can be large; an effect the other way counts as inactive or inconclusive. Potency is the fitted concentration of half-maximal effect.

SMILES | Cruzain inh Det | Cruzain noTriton | Papain inh
O=C(NCc1ccc2c(c1)OCO2)O[C@@H]1C(=O)c2cc(Br)ccc2O[C@H]1c1ccc2c(c1)OCO2 | -4% | -1% | x
COc1ccc(CCNC(=O)CCCn2c(=O)c3cccn3c3ccc(F)cc32)cc1OC | -1% | 2% | x
N#Cc1nc(N)nc(N2CCCCC2)n1 | x | x | 5µM*
COc1ccc(-c2cc(-c3ccccc3)c(C#N)c(SCC(=O)Nc3ncc(C)s3)n2)cc1 | -3% | u | x
Cn1cccc1CC(=O)NNC(=S)Nc1ccc(Cl)cc1Cl | 1% | 3% | x
CCN(CCO)c1nc(SC)nc2c1sc1nc(-c3ccco3)c3c(c12)CCC3 | 8.9µM* | 6.3µM* | 13µM*
CC(C)[C@H](NC(=O)c1ccccc1)C(=O)OCC(=O)Nc1ccc(Cl)cc1C(F)(F)F | -3% | -2% | x
COC(=O)c1c(C(=O)OC)c2ccncn2c1Cl | 0% | -4% | x
COc1cc(/C(C)=N/NC(=S)NC(C)C)cc(OC)c1OC | -7% | 0% | x
COc1ccc(-n2c(=O)c(-c3cccs3)nc3cnc(Nc4ccccc4)nc32)cc1 | -1% | 5% | x
Cc1ccc2cc(CN(Cc3ccco3)Cc3nnnn3Cc3ccco3)c(=O)[nH]c2c1 | x | x | -8%
CCc1ccc2occ(CC(=O)Nc3c(C(=O)Nc4ccc(OC)cc4)oc4ccccc34)c2c1 | -4% | -6% | x
COc1ccc2c(c1)O[C@H](c1ccc3c(c1)OCO3)[C@@H](OC(=O)Nc1ccc(C)c(Br)c1)C2=O | -3% | u | x
Cc1ccc2[nH]c(=O)c(NC(N)=S)nc2c1 | 1.8µM* | 1.6µM* | 1%
COc1ccc(C2CC(c3ccccc3OC(C)=O)=NN2C(=O)/C=C/c2ccccc2)cc1 (stereo unspecified) | -6% | -20% | x
O=C(NC1CCS(=O)(=O)C1)c1c(NC(=O)C2COc3ccccc3O2)sc2c1CCCC2 (stereo unspecified) | -4% | -8% | x
C[C@@](N)(/C=C\c1ccccc1)C(=O)O | 2% | 6% | x
Cn1nc(-c2ccncc2)nc2c(=O)n(C)c(=O)nc1-2 | x | x | -7%
CN(C)c1ccc(-c2nc(NCCc3cnc[nH]3)c3ccccc3n2)cc1 | -8% | -8% | x
Cc1ccc(N(CC(=O)N/N=C/c2cc(C)n(-c3ccccc3)c2C)S(C)(=O)=O)c(C)c1 | -3% | -3% | x
O=C1CC(c2ccc(Br)cc2)c2c(c3ccccc3oc2=O)O1 (stereo unspecified) | -5% | -18% | x
CN1CCN(c2ncc3nc(-c4cc(F)cc(F)c4)c(=O)n(C4CC4)c3n2)CC1 | -12% | u | x
CCOc1ccc(C(=O)COC(=O)CNC(=O)C2CCCCC2)cc1 | x | x | -27%
O=C(Nc1ccc(-n2nncc2-c2ccccc2)cc1)c1ccccc1 | x | x | 5%
Cc1cc(=O)oc2cc(OCC(=O)N3CCOCC3)ccc12 | 8.9µM* | -1% | 14µM*
SMILES | Cruzain inh Det | Cruzain noTriton | Papain inh
Cc1nc2c3ccccc3nc(NNC(=O)CCC(=O)N3CCN(c4cccc(Cl)c4)CC3)n2n1 | 1% | u | x
CCNc1nc(C#N)nc(N2CCOCC2)n1 | x | x | 3.2µM*
Cc1cc(OCCCn2c(CCNC(=O)C3CCCCC3)nc3ccccc32)ccc1Cl | 1.4µM* | 7% | 13µM*
CCSc1nnc(NC(=O)c2ccc(Br)s2)s1 | -2% | 25µM* | 14%
O=C(NCCO)c1ccc2nc(-c3ccco3)c(-c3ccco3)nc2c1 | 13µM* | 13µM* | 32µM*
CC(C)c1ccc(NC(=O)C(C)N(c2ccccc2)S(C)(=O)=O)cc1 (stereo unspecified) | -10% | 3% | x
Oc1c(Cl)cc(Cl)cc1Cl | -1% | x | x
CCOc1ccc(CN2C(=O)c3ccccc3Sc3ccc(C(=O)NCc4ccc(C)cc4)cc32)cc1 | -1% | 10µM* | 8%
CCOC(=O)c1c(C)oc2ccc(N(C(=O)Oc3ccccc3)S(=O)(=O)c3ccc(CC)cc3)cc12 | -13% | -7% | x
CCOC(=O)N1CCN(C(=O)CSc2nc3c(cnn3-c3ccccc3)c(=O)[nH]2)CC1 | 0% | 3% | x
Cn1cccc1/C=C1\SC(=S)N(NC(=O)c2ccccc2Cl)C1=O | -10% | 13% | x
Clc1ccccc1-c1nn2c(-c3cc(-c4ccccc4)n[nH]3)nnc2s1 | x | x | -8%
CCN(CC)C(=O)C1=C(C)Nc2nc3ccccc3n2C1c1cccc(Cl)c1 (stereo unspecified) | -4% | -9% | x
COC(=O)[C@@H]1O[C@@H](SCCN)[C@@H](O)[C@H](O)[C@H]1O | 2% | -7% | x
CCCCCCCCCCCCC/C=C/[C@@H](O)[C@H](COP(=O)([O-])OCC[N+](C)(C)C)NC(=O)CCCCCCCCCCCCCCCCC | 3% | 1% | x
O=C(NC1CCCC1)c1ccc2nc(-c3ccco3)c(-c3ccco3)nc2c1 | 14µM* | 5µM* | 14µM*
CNc1oc(Cc2ccccc2)nc1S(=O)(=O)c1ccccc1 | 3.2µM* | 3.2µM* | 28µM*
O=C(c1ccc(OCCN2CCCCC2)cc1)c1c(-c2ccc(O)cc2)sc2cc(O)ccc12 | -5% | -12% | -3%
O=C(c1ccco1)N1CCN(c2ncnc3c2[nH]c2ccc(Cl)cc23)CC1 | 14µM* | u | -10%
CC(=O)OC1(C(F)(F)F)Oc2ccccc2NC1=O (stereo unspecified) | 0.89µM* | 1.3µM* | 7.9µM*
CCC(C)[C@@H](N)C(=O)N/N=C/c1ccc2ncccc2c1 (stereo partly specified) | 10µM* | 10µM* | 6%
Cn1nc(-c2ccc(Cl)cc2)nc2c(=O)n(C)c(=O)nc1-2 | 1.6µM* | 1.6µM* | -20%
CN(C)c1ccc(C(CNC(=O)c2ccc(C(C)(C)C)cc2)N2CCOCC2)cc1 (stereo unspecified) | 1% | u | x
Cn1c(=O)c(-c2ccccc2)nn2c3ccccc3nc12 | 2% | -19% | x
CCc1cc2c(cc3c(=O)n(CCCC(=O)NCc4cccc(Cl)c4)ncn32)s1 | 0% | -4% | x
SMILES | Cruzain inh Det | Cruzain noTriton | Papain inh
COC(=O)c1c(NC(=O)COC(=O)CCS(=O)(=O)c2ccc(C)cc2)sc(C)c1C | -7% | 9% | x
CCn1cc2nc(SCc3cc(C)ccc3C)n(CCc3ccccc3)c(=O)c2n1 | 1% | u | x
O=C(NCc1ccc2c(c1)OCO2)c1ccc2c(c1)N(Cc1c(F)cccc1Cl)C(=O)c1ccccc1S2 | -2% | 10µM* | -3%
CN(C(=O)C(=O)Nc1ccc2nc3n(c(=O)c2c1)CCCCC3)c1cccc(C(F)(F)F)c1 | -3% | u | x
CCS(=O)(=O)c1cccc(C(=O)N2CCN(c3nc4c(C)ccc(Cl)c4s3)CC2)c1 | 7.9µM* | u | -6%
Oc1ccc(Cl)cc1-c1cc(-c2ccccc2Cl)[nH]n1 | -12% | u | x
N#Cc1cccc(NC(=O)N2CC[C@@]3(CCCN(C(=O)c4cccc(F)c4)C3)C2)c1 | 3% | 1% | x
CC(=O)c1cccc(NS(=O)(=O)c2ccc(N/C=C\C(=O)c3ccc(C)cc3)cc2)c1 | 4% | -4% | x
O=C(Nc1cccc(F)c1)C1CCN(c2nc3ccccc3[nH]2)CC1 | 0% | 10% | x
NS(=O)(=O)c1ccc(NC(=O)Nc2ccccc2F)cc1 | 4% | 1% | x
O=C(Cn1c(=O)oc2cc(S(=O)(=O)N3CCCCCC3)ccc21)NC1CCCCCCC1 | -9% | 20µM* | 12%
COC(=O)c1sc(-c2ccccc2)cc1NC(=O)c1ccc(OC)cc1 | -8% | u | x
O=C(Nc1cccc2cccc(NC(=O)c3ccco3)c12)c1ccco1 | -2% | 25µM* | x
Cc1cccc(N2CCN(C(=O)Cn3c(C)c4cnn(-c5ccccc5)c(=O)c4c3C)CC2)c1C | -9% | 4% | x
CCOC(=O)C(C(=O)OCC)N(C#N)c1nc(SC)nc(N(C)C)n1 | 2.5µM* | 3.2µM* | 16µM*
CC(=O)c1nnn(-c2nc(C#N)nc(N3CCOCC3)n2)c1C | x | x | -7%
